# ± gives the standard deviation of the averaged measurements. In all, about 33,000 sequences were measured (“E-score (rank enrichment, -0.5 to 0.5)”: median about -0.0043, highest 2% from about 0.24 on). The sample holds the highest values, similar sequences and a random draw of the others, so the mix is not that of the screen.
# System: 2Sp-muMax20 (muMax20 with two 2,6-bis(methyl)pyridine Cys staples)
# Assay: PBM 8-mer E-score (E-score (rank enrichment, -0.5 to 0.5)); higher = stronger preferential binding
# Protocol: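 Protein binding microarray (universal PBM chip covering all 10-mers in fixed probe flanks) with chemically synthesized human Max(13-93) bHLH-LZ analogs (not full-length Max) bearing noncanonical residues (hArg, Tha, Aib, Nle at 65) and aromatic Cys staples. Read-out per 8-mer (and its reverse complement): E-score (rank-based enrichment, -0.5 to 0.5) and Z-score of median probe intensity.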
row,Sequence,PBM 8-mer E-score
1,CAGCGTCC,-0.107 ± 0.044
2,CGCCCCCA,-0.198 ± 0.069
3,AATAGATT,0.117 ± 0.049
4,ATAACCAG,0.0292 ± 0.0095
5,ACACAAAC,0.271 ± 0.025
6,AGCGGATC,-0.0391 ± 0.022
7,AAACTATA,0.115 ± 0.0056
8,CCCACCTC,-0.0411 ± 0.14
9,GCACGTCC,-0.107 ± 0.035
10,CATTTCAC,0.0886 ± 0.049
11,CGTTTCAA,-0.171 ± 0.036
12,AATAAATA,0.0526 ± 0.066
13,CTTACCAC,0.0166 ± 0.11
14,GGATGTTA,0.196 ± 0.022
15,TGGGGAAA,0.306 ± 0.022
16,CTCGTCTC,-0.0179 ± 0.03
17,GCCACTTA,0.0747 ± 0.039
18,CCGCCCCC,-0.261 ± 0.11
19,ACAAAGCT,0.00391 ± 0.011
20,CAATATTC,0.0714 ± 0.068
21,ACATGTGA,0.312 ± 0.0028
22,TGTGAAAA,0.289 ± 0.035
23,CACTATAG,0.243 ± 0.038

row,Sequence,PBM 8-mer E-score
1,CATGTTAG,0.111 ± 0.049
2,ACGTGATC,0.17 ± 0.081
3,CTGTTTAC,0.0257 ± 0.014
4,GTACCATA,-0.00352 ± 0.14
5,TATATAGA,0.166 ± 0.025
6,TGCCCAAA,-0.0856 ± 0.086
7,AGAGTCAA,-0.0327 ± 0.08
8,CGCAGTGA,-0.145
9,CCCCCAAC,-0.253 ± 0.01
10,ATTAACAC,0.306 ± 0.05
11,ACCATTCT,0.0547 ± 0.046
12,CACGCTCA,0.0559 ± 0.045
13,AGCCGTTA,-0.114 ± 0.018
14,ACGAAAAG,0.0249 ± 0.0051
15,TGGCGTAA,0.0766 ± 0.16
16,CGTATCTA,0.000215 ± 0.053
17,CTATGAGC,-0.0207 ± 0.088
18,CTCAATTA,0.0912 ± 0.079
19,ACGTCAGT,-0.191 ± 0.0086
20,AGGGCGGC,-0.0202 ± 0.17
21,ACCAATCA,-0.0682 ± 0.088
22,CCTATCCC,0.0952 ± 0.097
23,CTGGGCGA,-0.174 ± 0.045

row,Sequence,PBM 8-mer E-score
1,CACGGCTA,-0.249 ± 0.073
2,ATGTATCC,-0.111 ± 0.0078
3,ATTGAGGC,0.167 ± 0.021
4,CCATAGTA,0.144 ± 0.0076
5,ATCACATG,0.305 ± 0.021
6,ACCTGCCA,-0.188 ± 0.047
7,AATGGCAA,0.00112 ± 0.089
8,CCCCGAAG,-0.126 ± 0.04
9,TCAACCGA,-0.0249 ± 0.02
10,GTTAATCA,0.198 ± 0.048
11,CAAGGCCG,-0.065 ± 0.016
12,ACTATTAT,0.142 ± 0.1
13,CATGCACG,0.0888 ± 0.024
14,CGGTATCA,-0.1599 ± 0.00081
15,GGGTGCAC,-0.0471 ± 0.01
16,AAAGTATT,0.223 ± 0.0032
17,CTACCATC,-0.168 ± 0.094
18,GACGTGAA,-0.25 ± 0.025
19,ACGTGGTG,0.236 ± 0.017
20,ACGATGAT,0.0729 ± 0.0089
21,ACACATAA,0.24 ± 0.037
22,CAAGAGCC,-0.0162 ± 0.036
23,GTAGAATA,0.253 ± 0.0027

row,Sequence,PBM 8-mer E-score
1,ACATGTAA,0.24 ± 0.04
2,TAGCCCAA,0.0851 ± 0.013
3,CTTGTACA,0.192 ± 0.026
4,CTGAACAA,-0.00871 ± 0.029
5,ACGATCGC,0.0237 ± 0.025
6,GTGGGCGA,0.263 ± 0.088
7,GCATGCAA,0.244 ± 0.014
8,ACAGATGG,0.0291 ± 0.022
9,AGACAGGG,-0.0986 ± 0.041
10,ACATGCAT,0.333 ± 0.0087
11,AGGTTTAC,-0.222 ± 0.071
12,AACCCCCA,-0.297 ± 0.061
13,AGCACGCG,0.289 ± 0.0067
14,AGTTCCAA,-0.0402 ± 0.057
15,CCGAAGCA,0.0942 ± 0.036
16,AATCTCAC,-0.00554 ± 0.028
17,CCTTCTCC,-0.1487 ± 0.00034
18,ACTTTCCC,-0.0248 ± 0.091
19,AATCGATT,0.0682 ± 0.041
20,AACAATAC,0.263 ± 0.0036
21,GCGTGGTA,0.237 ± 0.045
22,ACGTGGCC,-0.048 ± 0.005
23,ATATGGGA,0.136 ± 0.11
